Bioassay records as filed in PubChem.
Shown are actives, neighbours in structure and some others; about 19% of the full set was active somewhere.
DT40 TDP1 no CPT = qHTS for Inhibitors of human tyrosyl-DNA phosphodiesterase 1 (TDP1): qHTS in cells in absence of CPT; DT40 Tdp1-/- hTDP1 cells, no CPT, ATP luminescence, 48 h; Potency, µM (top dose mostly 46.2 µM), inactives show at the top dose activity change, negative = growth inhibition, most hits filed as inhibitors; actives 15% (n = 420,000); also: potency is read from the fitted curve at half-maximal effect; % is scaled to controls: 0 for no effect and ±100 for the full control effect; nearly all actives have a fitted effect of over 55% in size
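Compound effects on proliferation are scored in DT40 Tdp1-/-;hTDP1 cells in the absence of CPT. ATP levels (CellTiter-Glo luminescence) are recorded after a ≥48 hr, 37 °C incubation.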
TGFb inhibitor = TGF-b pathway inhibition | Potency, µM (doses to about 46.1 µM), for the others: at the highest dose activity, negative = inhibition, actives largely listed as inhibitors | HepG2 CAGA-GFP TGF-b/SMAD3 reporter, GFP fluorescence, 18 h; TGF-beta stimulated, 500 pg/mL final | actives 1.2% (n = 410,000); also: potency is read from the fitted curve at half-maximal effect; % is scaled to controls: 0 for no effect and ±100 for the full control effect; nearly all actives have a fitted effect of over 65% in size
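Smad-responsive CAGA-GFP expression was quantified in HEPG2 cells exposed to compounds and 500 pg/mL final TGF-beta for 18 h at 37 degrees C; unstimulated wells defined full inhibition.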
IL1B secr inh = inhibitors of inflammasome signaling (IL-1 beta secretion) | THP-1 LPS/ATP IL-1B secretion, AlphaLISA, 16 h; active compounds read low | activity change, % at 57.5 µM | AID 743279 | actives 4.7% (n = 360,000); in the data active = activity change below about -50%; inconclusive = mostly about -30% to -49%; also: % is scaled to controls: 0 for no effect and ±100 for the full control effect
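THP-1 cells pretreated 1 hr with compounds (up to 57.5 uM final), then stimulated with LPS (250 ng/mL final) plus ATP (1.25 mM final); secreted IL-1B measured by AlphaLISA after 16 hr, decreased signal indicating inhibition.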
TDP1 block = inhibitors of human tyrosyl-DNA phosphodiesterase TDP1; Q9NUW8; recombinant TDP1, AlphaScreen DNA substrate cleavage; Potency, µM (top dose mostly 130 µM), inactives show at the top dose activity change, negative = inhibition, most hits filed as inhibitors; actives 0.28% (n = 350,000); AID 485290; also: potency is read from the fitted curve at half-maximal effect; % is scaled to controls: 0 for no effect and ±100 for the full control effect; nearly all actives have a fitted effect of over 40% in size
Target sequence (Q9NUW8 whole entry, looked up): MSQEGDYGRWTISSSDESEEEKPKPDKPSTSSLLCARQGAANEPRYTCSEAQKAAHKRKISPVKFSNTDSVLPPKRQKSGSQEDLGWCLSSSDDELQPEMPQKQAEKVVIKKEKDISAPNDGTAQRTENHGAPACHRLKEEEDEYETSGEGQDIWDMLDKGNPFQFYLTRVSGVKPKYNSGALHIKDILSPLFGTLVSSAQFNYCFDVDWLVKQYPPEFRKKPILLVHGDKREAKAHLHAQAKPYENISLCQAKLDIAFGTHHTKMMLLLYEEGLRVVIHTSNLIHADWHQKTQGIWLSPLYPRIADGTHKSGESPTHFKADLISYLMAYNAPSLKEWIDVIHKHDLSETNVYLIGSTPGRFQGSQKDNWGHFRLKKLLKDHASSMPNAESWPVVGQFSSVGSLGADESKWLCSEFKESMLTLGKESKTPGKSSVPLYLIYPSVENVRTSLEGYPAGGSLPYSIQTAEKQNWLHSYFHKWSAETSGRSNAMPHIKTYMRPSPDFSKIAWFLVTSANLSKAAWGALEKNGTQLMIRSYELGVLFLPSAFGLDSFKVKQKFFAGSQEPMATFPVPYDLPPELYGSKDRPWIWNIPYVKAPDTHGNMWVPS
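Compounds were preincubated with Tdp1 (1 nM final) for 15 min at room temperature before substrate (15 nM final) started a 5 min reaction; beads (10 ug/ml final) were then added for 10 min before AlphaScreen detection.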
HepG2 viability = HepG2 cytotoxicity, counter-screen for TGF-b inhibitors; HepG2 CAGA-GFP viability, ATP luminescence, 18 h; Potency, µM (doses to about 46.1 µM), without a hit: at the top dose activity change, negative = cytotoxicity, hits mostly cytotoxic; actives 0.76% (n = 410,000); also: potency is read from the fitted curve at half-maximal effect
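CellTiter-Glo luminescence gave cytotoxicity after 18 hours at 37 degrees C. The cells were HepG2 CAGA-GFP in 1% FBS DMEM, stimulated with 500 pg/mL TGF-beta after compound addition. %Activity was normalised to no-cell wells (complete cell-killing) and DMSO (no toxicity), and curves were fitted and classified.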
TDP1 cell CPT = DT40-hTDP1 cell growth loss with CPT. chicken DT40 Tdp1-/-;hTDP1 cells + 20 nM CPT, ATP luminescence, 48 h. Potency, µM (highest dose often 46.2 µM), without a hit: top-dose activity change, negative = growth inhibition, actives largely listed as inhibitors. actives 12% (n = 420,000); also: potency is read from the fitted curve at half-maximal effect; % is scaled to controls: 0 for no effect and ±100 for the full control effect; nearly all actives have a fitted effect of over 55% in size
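Cell growth measured by CellTiter-Glo luminescence after a minimum 48 h, 37 C compound exposure with 20 nM CPT in Tdp1-knockout DT40 cells stably expressing hTDP1, seeded 400/well; qHTS titration format.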
Starred values were filed as active, the others as inactive; ? = inconclusive; / = no result shown; [ ] = remark or other dose. Unless noted, calls follow the shape of the dose curve; as a rule, active = well fitted curve in the direction sought with a large enough effect; inconclusive = small, poorly fitted or top-dose-only effect, or another doubt; inactive = no such curve, though single readings can be large; an effect the other way counts as inactive or inconclusive.

SMILES	DT40 TDP1 no CPT	TGFb inhibitor	IL1B secr inh	TDP1 block	HepG2 viability	TDP1 cell CPT
COc1ccc(Br)cc1C(=O)Nc1cccc2ccc(C)nc12	-2.7%	5.7%	/	4.5%	-0.6%	-6.6%
COc1ccccc1Cn1c(=S)[nH]c2cc(C(=O)N3CCN(c4ccccc4OC)CC3)ccc2c1=O	0.4%	0.1%	0.0	0.2%	13.4%	?
C[C@@]12C(=O)Nc3ccc(Br)cc3C(=O)N1[C@H]1c3cc(Br)ccc3OC[C@@H]1[C@@H]2c1ccccc1	14.6µM*	-6.7%	-20.2	0.3%	-25.5%	18.4µM*
O=C(CC(SCCO)c1ccc2c(c1)OCO2)c1ccco1 (centres undefined)	18.4µM*	-17.1%	-56.4*	0.0%	-24.9%	20.6µM*
O=C(CN1CCN(C/C=C/c2ccccc2)CC1)Nc1cc([N+](=O)[O-])ccc1Cl	25.9µM*	?	6.0	2.2%	-64.5%	?
CCCCn1cc(S(=O)(=O)c2ccc(CC)cc2)c(=O)c2cc(F)c(N3CCCC(C)C3)cc21 (centres undefined)	23.1µM*	-8.0%	/	0.0%	-19.5%	23.1µM*
Cc1cccc(-n2nnnc2SCC(=O)NCC2(N3CCOCC3)CCCCC2)c1C	20.6µM*	-22.3%	-13.5	-1.7%[56.1 µM]	-21.6%	18.4µM*
COc1ccc(-c2nc3n(c(=O)c2C#N)CCS3)cc1	2.6%	-2.6%	-11.6	-1.2%	-40.5%	2.1%
OCC1OC(c2ccc3c(c2)OCO3)C=CC1Oc1cc(Cl)cc(Cl)c1 (centres undefined)	/	/	/	1.6%[21 µM]	/	/
CCc1ccccc1NC(=O)C1(C)Cc2ccccc2C(=O)O1 (centres undefined)	-22.0%	4.3%	/	0.0%	-14.0%	-3.6%
COc1ccc(-c2nc3ccccc3o2)cc1NC(=O)COc1ccc(C)cc1	-18.4%	-7.5%	/	/	-0.4%	?
O=C(CN1CCN(c2ccccn2)CC1)Nc1cc(C(F)(F)F)ccc1Cl	18.4µM*	-0.1%	-13.1	3.8%	3.9%	?
CC1(C)C(C(=O)O)N2C(=O)CC2S1(=O)=O (centres undefined)	/	/	/	1.0%	/	/
COc1ccc(NC(=O)Nc2ccc3c(c2)C(=O)N([C@H](C)CO)C[C@H](C)[C@H](CN(C)Cc2ccc(C(=O)O)cc2)OCCCC[C@@H](C)O3)cc1	-33.1%	7.4%	12.1	/	19.8%	0.7%
Cc1csc(C(=O)O)c1NC(=O)c1c(Cl)cccc1Cl	-4.5%	-15.2%	27.7	/	3.8%	-9.2%
CCN(CC)c1ccc(NC2=C(Cl)C(=O)c3ccccc3C2=O)cc1	13µM*	?	-107.8*	10.7%	-50.1%	10.3µM*
CC(=O)OCC(NC(=O)C(Cc1ccccc1)NC(=O)OC(C)(C)C)C1OC(n2cc(F)c(=O)[nH]c2=O)C(OC(C)=O)C1OC(C)=O (centres undefined)	/	-1.1%	/	3.2%	4.5%	/
CC(=O)Nc1ccc(N2CCOCC2)c(S(=O)(=O)Nc2ccccc2Cl)c1	-19.6%	-13.9%	-3.2	/	-25.3%	-13.2%
COc1ccc(C2C=CC(=O)CC2)c(OC)c1 (centres undefined)	?	/	-76.0*	/	/	?
CC(=O)c1ccc([N+](C)(C)C)cc1	-1.5%	3.4%	/	/	4.1%	16.7%
CN(Cc1ccc(C(C)(C)C)cc1)C(=O)C1CSC2(C)CCC(=O)N12 (centres undefined)	?	-24.2%	20.6	2.1%	-22.1%	16.4µM*
Cc1ccc(NS(=O)(=O)c2c(C(=O)N3CCOCC3)c(C)n(C)c2C)cc1C	1.3%	-13.1%	0.0	0.8%	0.0%	-24.1%
COc1cc(OC)cc(C(=O)NNC(=O)c2ccc3ccccc3n2)c1	5.17µM*	?	49.9	-3.6%	-51.2%	5.17µM*
O=C(CN1CCN(c2cccc(Cl)c2)CC1)Nc1ccc([N+](=O)[O-])cc1C(=O)Nc1ccccc1F	23.1µM*	0.0%	15.6	5.5%	2.5%	?
O/N=C/c1ccccc1OCc1ccc(Cl)cc1	0.5%	-11.8%	-95.8*	5.9%	-23.8%	-3.1%
SMILES	DT40 TDP1 no CPT	TGFb inhibitor	IL1B secr inh	TDP1 block	HepG2 viability	TDP1 cell CPT
O=C(Cn1c(=O)c2ccccc2n(CC(=O)Nc2ccc(Cl)cc2)c1=O)NCCc1ccccc1	?	?	/	-2.5%	-5.0%	?
Cc1cc(C(=O)O)ccc1-n1c(C)cc(/C=C2\SC(=O)NC2=O)c1C	-28.4%	-2.7%	-0.9	-3.3%	1.3%	38.6%
CN(C(=O)c1cc2c(=O)n3ccccc3nc2n1C)c1ccccc1	?	-29.5%	/	3.9%	-1.5%	11.6µM*
C[C@@H]1CCCCO[C@@H](CN(C)C(=O)C2CCCCC2)[C@@H](C)CN([C@H](C)CO)C(=O)c2cc(NC(=O)NC3CCCCC3)ccc2O1	?	-8.0%	-15.2	/	-45.3%	23.1µM*
COC(=O)c1c(C)nn(-c2ccc(F)cc2)c1-n1cccc1	?	/	/	7.6%	-14.9%	?
CCNc1oc(COc2cccc(C)c2)nc1C#N	-27.8%	-1.0%	-5.6	7.0%	3.5%	?
CCOC(=O)c1sc2nc(C)cc(C)c2c1N	-11.5%	-0.1%	0.5	7.8%	-16.4%	-0.3%
COc1ccc(N2CCN(C(=O)c3nc(-c4ccc(Cl)cc4)n4c3CCCCC4)CC2)cc1	20.6µM*	-10.1%	/	9.9%	3.1%	?
COc1cc(OC)c(N(C)C(=O)C2CCCN(c3ncnc4c3nc3n4CCCCC3)C2)cc1Cl (centres undefined)	20.6µM*	?	/	1.2%	-32.2%	?
Cc1cccc(N2CCN(C(=O)CSc3ccsc3[N+](=O)[O-])CC2C)c1 (centres undefined)	?	-6.2%	-73.2*	0.0%	-31.0%	-1.4%
COc1ccc(C(CCN2CCCC(C)C2)c2c(OC)cc(OC)c3c2OC(=O)CC3c2cc(OC)c(OC)c(OC)c2)cc1 (centres undefined)	?	?	-9.8	9.1%	-20.5%	16.4µM*
O=C(N/N=C/c1ccc(O)cc1)NC12CC3CC(CC(C3)C1)C2	-28.4%	-1.8%	-73.7*	/	-29.9%	-0.5%
COc1ccc(OC)c(CCNC(=O)c2cc3c(=O)n(C)c4ccccc4c3n2C)c1	23.1µM*	?	/	4.6%	-20.8%	?
Cc1ccccc1Oc1cc(-n2ncc(Cl)c(Cl)c2=O)ncn1	0.411µM*	3.98µM*	-105.6*	5.6%	7.08µM*	0.651µM*
